# Screens as filed in PubChem.
# In the library only some 3.1% were active in any assay of this set; here they are far more common.
# VDR inh – inhibitors of human vitamin D receptor; P11473; VDR-SRC2-3 peptide fluorescence polarization, 2 h; Potency, µM, without a hit: max response, negative = inhibition, hits mostly inhibitors; actives 0.93% (n = 400,000); note: potency is the fitted concentration of half-maximal effect; % is set by controls: 0 for no effect and ±100 for the full control effect
#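 Reagent solutions, kept cold and dark, are dispensed first; compounds are then pinned in at 23 nl, plates briefly spun, and incubated 2 h at ambient temperature. Inhibition of VDR–SRC2-3 peptide binding is read by fluorescence polarization.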
# TSHR antagonist – blocks TSH signaling through the human TSH receptor | activity change, negative = inhibition, % at 11.5 µM | P16473 | actives 0.2% (n = 330,000) | TSHR-expressing cells, TSH-stimulated cAMP HTRF, 2 h; stronger effect = lower value;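 active = activity change below a set negative limit, meaning inhibition stronger than a set level, cut at about -70% in these data; inconclusive = activity change between two set negative limits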; note: % is set by controls: 0 for no effect and ±100 for the full control effect
#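 Cell-based HTRF cAMP assay; TSHR cells + compound, TSH EC80 (4nM final), 2 h, 37 deg C. Lysis with anti-cAMP cryptate and cAMP-d2, 30 min RT, read 665/620 nm.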
# TSG101-PTAP inh – blocks PTAP/TSG101 interaction to inhibit HIV-1 budding; Q99816; Fluorescence polarization, FITC-PTAP peptide / Tsg101 binding; Potency, µM (top dose mostly 115 µM), for inactives: at the highest dose activity change, negative = inhibition, usual class: inhibitors; 340,000 tested, under 10 active; AID 493005; active = well fitted inhibition curve with a large enough effect in the main read-out, with a control signal flat, not every such curve was filed as active; inconclusive = small, poorly fitted or top-dose-only effect, or effect the other way, or a change in a side signal; inactive = no such curve, though single readings can be large or run the other way; note: potency is the fitted concentration of half-maximal effect; % of control where 0% means no effect
# Target sequence (Q99816 whole entry, looked up): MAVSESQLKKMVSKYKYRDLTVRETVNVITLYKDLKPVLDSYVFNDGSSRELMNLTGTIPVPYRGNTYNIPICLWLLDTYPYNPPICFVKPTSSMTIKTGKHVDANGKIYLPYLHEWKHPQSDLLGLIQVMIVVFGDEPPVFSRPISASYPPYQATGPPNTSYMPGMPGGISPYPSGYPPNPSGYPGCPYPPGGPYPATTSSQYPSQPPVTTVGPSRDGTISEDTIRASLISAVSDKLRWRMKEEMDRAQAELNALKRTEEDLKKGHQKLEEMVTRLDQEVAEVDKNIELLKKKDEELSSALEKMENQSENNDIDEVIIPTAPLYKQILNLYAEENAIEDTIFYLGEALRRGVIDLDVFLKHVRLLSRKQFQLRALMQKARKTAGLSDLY
#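 Steps: Tsg101 binding domain dispensed (10 uM final), compounds pinned in DMSO, FITC-labeled PTAP-motif peptide added (50 nM final); after 20 min binding at room temperature, polarization measured.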
# PLK1 PBD block – blocks phosphopeptide binding to human PLK1 polo-box domain; Plk1 PBD binding of FITC phosphopeptide, fluorescence polarization; Potency, µM, for inactives: max response, negative = inhibition, most hits filed as inhibitors; actives 2.8% (n = 360,000); AID 720504; note: potency is the fitted concentration of half-maximal effect; series mostly up to about 57 µM; % is set by controls: 0 for no effect and ±100 for the full control effect; nearly all actives have a fitted effect of over 65% in size
# uPA surface inh – cell surface uPA generation inhibition; cell surface uPA generation assay, qHTS; Potency, µM (series often up to 38.3 µM), for the others: at the top dose activity change, negative = inhibition, most hits filed as inhibitors; actives 0.31% (n = 330,000); active = well fitted inhibition curve with a large enough effect; inconclusive = small, poorly fitted or top-dose-only effect; inactive = no such curve, though single readings can be large or run the other way; tested in mouse RAW 264.7 cells; note: potency is the fitted concentration of half-maximal effect; % is set by controls: 0 for no effect and ±100 for the full control effect; nearly all actives have a fitted effect of over 55% in size
# Active calls of the source: *; ? = inconclusive; nt = no result given; ! = a repeat was not active. Unless noted, calls come from the whole dose curve; as a rule, active = well fitted curve in the direction sought with a large enough effect; inconclusive = small, poorly fitted or top-dose-only effect, or another doubt; inactive = no such curve, though single readings can be large; an effect the other way counts as inactive or inconclusive.
SMILES,VDR inh,TSHR antagonist,TSG101-PTAP inh,PLK1 PBD block,uPA surface inh
Cc1ccc(S(=O)(=O)/N=C2\C=C(Nc3cccc(C(=O)O)c3)C(=O)c3ccccc32)cc1,-1%,-42,0%,60µM*,0%
Cc1ccc2nc(N3C(=O)C(O)=C(C(=O)c4ccc(C)o4)C3c3ccc(O)cc3)sc2c1 (stereo not drawn),?,91,-8%,?,14%
C=CCSC1=C(C#N)C(c2ccccc2OCC)C(C#N)C(=O)N1 (stereo not drawn),-19%,0,0%,27µM*,8%
Cc1ccc(S(=O)(=O)c2c(N)n(CCCN(C)C)c3nc4ccccc4nc23)cc1,-8%,-3,-5%,2%,1%
CCN(CC)S(=O)(=O)c1ccc(NN)nc1,?,-8,0%,24µM*,-4%
COc1cc(OC)cc(-c2nc3nc(C)c(CCC(=O)Nc4cc(C)cc(C)c4)c(C)n3n2)c1,-7%,nt,nt,nt,nt
Clc1ccccc1-c1nnc2sc(CCc3ccccc3)nn12,50µM*,0,nt,7.5µM*,1%
O=C(O)CCCCCN1C(=O)C(O)=C(C(=O)/C=C/c2ccccc2)C1c1ccccc1[N+](=O)[O-] (stereo not drawn),-7%,3,-2%,34µM*,1%
Cc1cccnc1NCc1ccc(O)c2ncccc12,-23%,-14,0%,19µM*,-6%
COc1nc(-c2ccccc2)c2cc(C)ccc2n1,?,-3,-1%,21µM*,-5%
CC(C)(C)OC(=O)N1CCc2onc(-c3ccc(-n4cc(C5=CCCCC5)nn4)cc3)c2C1=O,nt,nt,nt,-3%,nt
CCC(C)[C@H](NC(=O)NCCC1=CCCCC1)C(=O)O (stereo partly drawn),?,-2,4%,24µM*,2%
Oc1ccc(CNc2cccc(C(F)(F)F)c2)c2cccnc12,nt,-8,nt,nt,nt
CN[C@@H]1[C@H](O[C@@H]2O[C@H](CO)[C@@H](N)[C@H](O)[C@@H]2O)O[C@H]2C[C@@H](N)[C@@H](O[C@H]3[C@@H](O)[C@H](O)[C@H](N)C[C@@H]3N)O[C@H]2[C@H]1O,-17%,nt,nt,nt,nt
CCCCCC(=O)Nc1cc(S(=O)(=O)O)cc2cc(S(=O)(=O)O)cc(O)c12,?,nt,-7%,6µM*,7%
O=C(CSc1ccccn1)N/N=C/c1cc([N+](=O)[O-])ccc1O,-7%,-4,-4%,-4%,3.5µM*
CC(C)=CCn1cnc2c1C(NOCc1ccccc1)=NCN2,-8%,nt,nt,nt,nt
CC(=O)OC/C=C(C)/C=C/C=C(C)/C=C/C1=C(C)CCCC1(C)C,40µM*!,nt,nt,nt,nt
O=C1CC(N(O)C2CC(=O)N(Cc3ccccc3)C2=O)C(=O)N1Cc1ccccc1 (stereo not drawn),?,8,1%,24µM*,1%
CCC(=O)N1c2ccccc2CC1C(=O)NCc1cc(OC)ccc1OC (stereo not drawn),11%,nt,nt,nt,nt
CS(=O)(=O)N(CC(=O)NCc1ccc2c(c1)OCO2)Cc1ccccc1,?,2,-7%,8.4µM*,3%
COc1ccc(NC(=O)COC(=O)c2cccn2C)cc1S(=O)(=O)N1CCCCC1,6%,-9,-5%,-21%,-1%
Cc1cc(C)n(-c2nc3ccccc3c(=O)n2OCCOc2ccccc2)n1,-13%,3,-8%,3.4µM*,1%
CCOC(=O)c1ccc(N2C(=O)CC(C(=O)OC)=C2C)cc1,?,-3,-10%,?,-5%
CCOc1ccc(CNC(=O)c2ccc3c(c2)sc2nc(-c4ccccc4)cn23)cc1,11%,nt,nt,nt,nt
SMILES,VDR inh,TSHR antagonist,TSG101-PTAP inh,PLK1 PBD block,uPA surface inh
O=C1C(c2c(O)[nH]c3ccccc23)=Nc2ccccc21,?,5,-3%,-3%,-21%
COc1ccc(OC)c(CCNC(=O)C(C)n2nc(C)c3c(C)n(-c4ccccc4)nc3c2=O)c1 (stereo not drawn),-26%,1,-2%,27µM*,3%
O=C(c1ccco1)N1CCC2(CCCN(C(c3ccccc3)c3ccccc3)C2)CC1,35µM*,nt,nt,nt,nt
O=C(Cn1c(=O)n(Cc2ccccc2)c(=O)c2oc3ccccc3c21)Nc1ccc(Cl)cc1,-1%,nt,nt,nt,nt
CS(=O)(=O)N1CCC[C@@]2(CCN(C(c3ccccc3)c3ccccc3)C2)C1,1%,nt,nt,nt,nt
Fc1ccc(C(Nc2ccccn2)c2c[nH]c3ccccc23)cc1 (stereo not drawn),-16%,-4,-1%,8.4µM*,-22%
CCOC(=O)c1c(NC(=O)CC)sc2c1CCN(Cc1ccccc1)C2,-6%,-7,2%,4%,-13%
COc1cccc(CNC(=O)COc2ccc(C(=O)c3ccccc3)cc2)c1,-3%,-7,-4%,0%,nt
COCCN1C(=O)c2ccccc2C1c1nc2ccccc2[nH]1 (stereo not drawn),nt,nt,nt,-4%,nt
CC(C)NC(=O)c1onc(CSc2ccc(F)cc2)c1C(=O)O,-10%,19,-4%,-6%,-11%
O=C(CCl)Nc1ccc(S(=O)(=O)NC2=NCCCCC2)cc1,-8%,-1,-3%,-2%,0%
O=C(O)COc1ccccc1/C=N/NC(=O)c1ccc(F)cc1,1%,1,-5%,-7%,0%
CCOC(=O)C1CCN(c2nc(C)cc(C)c2C#N)CC1,-12%,-6,-3%,-3%,6%
Nc1ccc2nc(SCc3ccccc3F)sc2c1,-18%,-4,-4%,15µM*,-6%
O=[N+]([O-])c1ccc(C(=S)N2CCN(c3ccc(F)cc3)CC2)cc1,79µM*,-2,-8%,15µM*,-5%
Cc1ccc([N+](=O)[O-])cc1S(=O)(=O)N1CCNCC1,-26%,0,-1%,15µM*,3%
CC(C)Oc1ccc(CNC(=O)c2cnc3sc(N4CCCC4)nn3c2=O)cc1,9%,nt,nt,nt,nt
COc1ccc(NC(=O)Cc2c[nH]c3ccccc23)cc1S(=O)(=O)N1CCCCC1,-11%,-75*,-1%,-1%,8%
CC(=O)c1cn(CCOc2ccccc2C)c2ccccc12,-6%,-43,-4%,2%,5.6µM*
CCOC(=O)c1c(C)n(C)c2ccc(OC)c(NC(=O)c3cccs3)c12,-9%,0,-16%,30µM*,-1%
O=C(CC1N=C2c3ccccc3N=C(SCc3ccccc3Cl)N2C1=O)NCCc1ccccc1 (stereo not drawn),9%,nt,nt,nt,nt
CC1C(=O)c2ccccc2CC1C(=O)O (stereo not drawn),-1%,nt,-1%,-3%,1%
CCN(CC)S(=O)(=O)c1ccc2c(c1)nc(CN(C)C(=O)Nc1ccc(F)cc1)n2C,9%,nt,nt,nt,nt
C=CCN=c1scc(-c2ccccc2)n1/N=C/c1ccccn1,-17%,-30,-4%,-9%,0.4µM*!
O=[N+]([O-])c1ccc(Sc2ccccn2)nc1,4%,8,-3%,-6%,-1%
CN(C)c1ccc(C(CNS(=O)(=O)c2ccccc2)N2CCc3ccccc32)cc1 (stereo not drawn),6%,nt,nt,nt,nt
